Results as given in PubChem BioAssay AID488890 (Southern Research Specialized Biocontainment Screening …, 2010).
Screen size: about 320,000 compounds; about 1,300 (0.41%) were called active. About 3% were inconclusive and are not listed. No rule for the calls is given here. The list is a sample of the results. Entries with a potency or affinity are not part of this list.

Assay: growth inhibition of non-replicating M. tuberculosis (AID 488890);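 also: plate controls were DMSO cells for no effect and high antibiotic wells for full effect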
Conditions: Mycobacterium tuberculosis non-replicating, at 25 µM, stronger effect = higher value

Row | Compound | inhibition [%]
1 | CCn1c(SCc2cccnc2)nnc1-c1c[nH]c2ccccc12 | -5.65
2 | CC(=O)N1CCCc2cc(S(=O)(=O)NCCC3=CCCCC3)ccc21 | 17.1
3 | CCOC(=O)c1ccc(CNCc2ccc(Br)cc2)cc1 | 43.5
4 | CC(=O)NCC(=O)OCC(=O)c1ccc(Br)cc1 | 27.9
5 | COc1ccc(C(=O)CN2CCCCC2)cc1 | -2.71
6 | CC(C)Oc1ccc(OCCCN2CCCCCC2)cc1 | 35.7
7 | COc1ccc(C(=O)OCCN2CCCCC2)cc1 | 4.85
8 | CC(C)COc1ccc(C(=O)OCCN2CCCCC2)cc1 | 13.8
9 | O=C(CCCCN1CCCCC1)c1ccccc1 | -7.7
10 | O=C(CN1CCCCC1)c1ccc(OC(F)F)cc1 | -4.47
11 | CCC(=O)c1ccc(OCC(O)CN2CCCCC2)cc1 (stereo not drawn) | 9.06
12 | O=C(CCN1CCCCC1)Nc1ccccc1 | -3.98
13 | COCCC1CCCCN1C(=O)c1cc(COc2ccc(C)nc2)on1 (stereo not drawn) | -7.63
14 | Cc1csc(=Nc2c(C)n(C)n(-c3ccccc3)c2=O)n1Cc1ccccc1 | -1.63
15 | NC(=O)c1ccsc1NC(=O)COC(=O)c1ccc(Cl)c(N)c1 | -0.17
16 | COc1ccc(C)cc1NC(=O)CCC(=O)Nc1nnc(C2CCCCC2)s1 | 0.87
17 | CCN(CC1CCCN(CCc2cccc(OC)c2)C1)C(=O)c1ccoc1C (stereo not drawn) | -3.45
18 | Cc1cc(NC(=O)CSc2nnc(-c3ccc(S(=O)(=O)N4CCCC4)cc3)n2C)no1 | -6.04
19 | O=C(Nc1cc(S(=O)(=O)N2CCCCCC2)ccc1OCC(F)(F)F)c1cnccn1 | 9.9
20 | Cn1c(=O)[nH]c2nncnc2c1=O | 12.4
21 | CCCCn1c(N)c(N(CCC(C)C)C(=O)COC(=O)c2cccnc2Cl)c(=O)[nH]c1=O | 17.4
22 | CC(=O)Nc1ccc(S(=O)(=O)NCC(=O)NCCc2ccc(S(N)(=O)=O)cc2)cc1 | -0.25
23 | O=C(N=C1N=C2C=CC(Br)=CN2Cc2ccccc21)c1ccc([N+](=O)[O-])cc1[N+](=O)[O-] | 61.8
24 | CCOc1ccc(NC(=O)CCN2CCCCC2)cc1 | -37.2
25 | CCOc1ccc(OCCN2CCCCC2)cc1 | 8.17

Row | Compound | inhibition [%]
26 | O=C(CSc1nnc(Cn2nnc3ccccc32)o1)Nc1cccc(Cl)c1 | 3.51
27 | N#CCO/N=C(\c1ccccc1)c1ccncc1 | 0.55
28 | O=c1oc2ccccc2c(Nc2cccc3ccccc23)c1[N+](=O)[O-] | 21.2
29 | O=c1oc2ccccc2c(Nc2ccc(O)cc2)c1[N+](=O)[O-] | 35.3
30 | COc1ccc(S(=O)(=O)N2CCN(C)CC2)cc1C | 0.44
31 | N#Cc1ccsc1NC(=O)C1CC(=O)N(Cc2ccccc2)C1 (stereo not drawn) | 50.7
32 | Cc1nn(CC(=O)N2CCc3ccccc3C2)c(C)c1Cl | 10.6
33 | CCOC(=O)c1c(NC(=O)CCN2CCOCC2)sc(C)c1-c1ccccc1 | 55.4
34 | CCOC(=O)c1c(NC(=O)CN2CCOCC2)sc(C(=O)NC)c1C | -15.7
35 | O=C(Nc1ncc2c(n1)-c1ccccc1OC2)c1ccc(Cl)cc1 | 75.5
36 | O=C(Nc1ncc2c(n1)-c1ccccc1OC2)c1ccccc1Cl | 13.6
37 | COc1ccc(C(CNC(=O)c2cccc(S(=O)(=O)NCc3ccccc3)c2)N(C)C)cc1 (stereo not drawn) | -0.497
38 | O=C(NCc1ccc2c(c1)OCO2)c1c(Cl)cccc1Cl | 3.82
39 | O=C(NCc1ccc2c(c1)OCO2)c1ccc(Br)s1 | 70.4
40 | CC(C)(C)OC(=O)[C@H](Cc1ccccc1)NC(=O)c1nc[nH]c1C(=O)N1CCNCC1 | 9.16
41 | Cc1ccc(NC(=O)C2(c3ccc([N+](=O)[O-])cc3)CCCC2)cc1 | 56.9
42 | CCOC(=O)C1CCN(c2c(-c3ccccc3)c3cc(Cl)ccc3[nH]c2=O)CC1 | -6.2
43 | CN(Cc1ccccc1)C(=O)c1[nH]cnc1C(=O)N[C@@H](Cc1ccccc1)C(=O)OC(C)(C)C | 57.5
44 | CSc1ccccc1NC(=O)c1cc(CC(C)C)on1 | 77.5
45 | CC(C)Cc1cc(C(=O)Nc2cc(Cl)ccc2Cl)no1 | 75.3
46 | CC(C)Cc1cc(C(=O)Nc2ccc3c(c2)OCO3)no1 | 79
47 | COc1ccc(NC(=O)c2cc(CC(C)C)on2)cc1OC | 27.3
48 | COc1ccc(NC(=O)c2ccc(NC(=O)c3cccs3)cc2)cc1 | 17.2
49 | Cc1ccc(S(=O)(=O)N(C)/N=C2/C(=O)N(CC(=O)O)c3ccccc32)cc1 | -9.17
50 | CC/C(=N\NC(=O)Nc1ccccc1)c1c(O)n(Cc2ccccc2)c(=O)[nH]c1=O | 0.07

Row | Compound | inhibition [%]
51 | O=C(/C=C/c1ccc(Br)cc1)Nc1ccc(S(=O)(=O)Nc2ncccn2)cc1 | 21.5
52 | CCOc1ccccc1NC(=O)CCS(=O)(=O)c1cccs1 | 1.98
53 | C/C(=N\NC(=O)c1ccccn1)c1ccc(Cl)cc1 | 65.9
54 | C/C(=N/NC(=O)c1ccccn1)c1c[nH]c2ccccc12 | 53
55 | O=C(NCc1ccccn1)c1ccccc1OCc1ccc(F)cc1 | -9.24
56 | CCC(CC)=NNC(=O)c1ccccc1OCc1ccc(F)cc1 | 1.96
57 | C/C(=N/NC(=O)c1ccccn1)c1ccc(O)cc1 | 65.9
58 | C/C(=N/NC(=O)c1ccncc1)c1c[nH]c2ccccc12 | 52.8
59 | C/C(=N\NC(=O)c1cccc(Br)c1)c1ccc(Br)cc1 | 5.12
60 | C/C(=N\NC(=O)c1cccc(Br)c1)c1cccnc1 | -8.7
61 | CC(=O)NC(c1ccc(C(C)C)cc1)c1c(O)ccc2ccccc12 (stereo not drawn) | -3.1
62 | Cc1cc(C)c(S(=O)(=O)N2CCCC(C(=O)N3CCCC3)C2)c(C)c1 (stereo not drawn) | -5.37
63 | CCn1c(=O)n(CC)c2cc(NS(=O)(=O)c3ccccc3)ccc21 | 5.29
64 | COC(=O)c1c(-c2cccnc2)csc1NC(=O)c1cc(C)on1 | 39.4
65 | CC(C)c1ccc(NC2CCCN(C(=O)CCc3cnn(C)c3)C2)cc1 (stereo not drawn) | -5.85
66 | CC(=O)c1sc(NC(=O)CN2C(=O)CCC2=O)nc1C | -3.51
67 | O=c1cc([O-])[n+]2c3n1CCCN3CCC2 | -14.7
68 | COc1cc(C(=O)N/N=C(\C)c2ccccn2)cc(OC)c1OC | 36.9
69 | COc1ccc(C(=O)N/N=C(\C)CC(=O)Nc2ccccn2)cc1OC | -1.08
70 | CCn1c(SCC(=O)Nc2cc(Cl)ccc2OC)nnc1C1CC1 | 1.4
71 | COc1ccc(NC(=O)COc2nc(N(C)C)nc(N(C)C)n2)cc1 | -4.63
72 | COc1ccc(CCC(=O)NC2CCCN(Cc3ccc(Cl)cc3)C2)cc1OC (stereo not drawn) | 7.24
73 | OCC[C@@H]1C[C@@H](O)[C@H](O)[C@@]2(OCCc3ccccc32)O1 | -1.04
